Rab9 promoter act: qHTS Assay for Rab9 Promoter Activators. Huh7 Rab9 promoter-luciferase reporter, luminescence, 24 h. Potency, µM (highest dose often 9.22 µM), for the others: top-dose activation, negative = inhibition, actives largely listed as activators. actives 2.8% (n = 320,000); note: % of control where 0% means no effect; nearly all actives have a fitted effect of over 60% in size
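Luminescence read-out: Huh7 cells stably expressing Rab9-luciferase, treated 24 h with compound at 37 °C, then lysed with luciferase reagent for 10 min at ambient before reading.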
SMN2 splice enh: qHTS Assay for Enhancers of SMN2 Splice Variant Expression; Potency, µM (titrated, usually from 46.1 µM), without a hit: top-dose activity change, positive = activation, hits mostly activators; actives 2.8% (n = 210,000); HEK293 SMN2-luciferase splicing reporter, luminescence, 30-36 h; note: % of control where 0% means no effect; nearly all actives have a fitted effect of over 55% in size
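qHTS luciferase splicing reporter: luminescence rises when SMN2 exon 7 is included in transfected HEK293 cells. Compound exposure lasted 30-36 h at 37C, with 4.5 mM final sodium butyrate as control, followed by a ONE-Glo read.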
ELG1 DNA repair: qHTS screen for small molecules that inhibit ELG1-dependent DNA repair in human embryonic kidney (HEK293T) cells expressing luciferase-tagged ELG1; HEK293T ELG1-luciferase reporter, luminescence, 16 h; DNA damage induced by 5-fluorouridine; Potency, µM (titrated, usually from 46.1 µM), without a hit: top-dose activity change, negative = inhibition, actives largely listed as inhibitors; actives 2.3% (n = 330,000); AID 504467, 2011; note: % is set by controls: 0 for no effect and ±100 for the full control effect; nearly all actives have a fitted effect of over 55% in size
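Overnight (16 hr) co-exposure of 2,000 cells/well to 5-fluorouridine and compound at 37 °C preceded detection. Luciferase was quantified via ONE-Glo luminescence; loss of signal denotes inhibition.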
ELG1 genotox: qHTS screen for small molecules that induce genotoxicity in human embryonic kidney (HEK293T) cells expressing luciferase-tagged ELG1; HEK293T ELG1-luciferase reporter, luminescence, 16 h; Potency, µM (doses to about 46 µM), inactives show at the top dose activity change, positive = activation, usual class: activators; actives 1.3% (n = 330,000); AID 504466, 2011; note: % of control where 0% means no effect; nearly all actives have a fitted effect of over 60% in size
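Step 1: seed 2,000 HEK293T ELG1-luciferase cells per well. Step 2: add compound or DMSO, incubate 16 hr at 37 °C. Step 3: ONE-Glo, 30 min at room temperature, read luminescence.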
FLuc counter: qHTS profiling assay for firefly luciferase inhibitor/activator using purifed enzyme and Km concentrations of substrates (counterscreen for miR-21 project) | Luciferin 4-monooxygenase (Photinus pyralis), P08659 | purified FLuc, Km substrates, luminescence inhibition | Potency, µM (top dose mostly 57.5 µM), for the others: top-dose activity change, negative = inhibition, actives largely listed as inhibitors | actives 6.9% (n = 360,000);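 note: plate controls were vehicle for no effect and reference inhibitor for full effect; nearly all actives have a fitted effect of over 55% in size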
Target sequence (P08659 whole entry, looked up): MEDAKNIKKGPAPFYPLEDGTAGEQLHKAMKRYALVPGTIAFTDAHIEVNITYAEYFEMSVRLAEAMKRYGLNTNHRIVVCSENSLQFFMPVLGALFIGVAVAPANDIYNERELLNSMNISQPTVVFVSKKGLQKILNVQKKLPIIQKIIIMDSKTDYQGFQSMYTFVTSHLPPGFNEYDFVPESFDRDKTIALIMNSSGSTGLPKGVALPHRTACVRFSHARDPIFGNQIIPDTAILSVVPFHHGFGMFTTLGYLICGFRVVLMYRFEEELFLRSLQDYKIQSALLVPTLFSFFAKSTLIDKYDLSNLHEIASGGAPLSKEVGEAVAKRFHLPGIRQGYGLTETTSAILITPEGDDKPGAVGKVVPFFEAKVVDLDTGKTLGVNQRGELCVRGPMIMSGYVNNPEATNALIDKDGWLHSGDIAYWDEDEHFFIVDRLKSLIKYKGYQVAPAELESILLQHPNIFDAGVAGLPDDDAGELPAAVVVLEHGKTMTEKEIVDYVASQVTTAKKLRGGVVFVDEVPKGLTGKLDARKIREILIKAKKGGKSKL
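Biochemical qHTS of compounds, final roughly 60 µM downward over six points, against 10 nM purified firefly luciferase using Km concentrations of substrates (10 uM D-luciferin, 10 uM ATP) in Tris acetate pH 7.5 buffer; luminescence output.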
NPC1 prom act: qHTS Assay for NPC1 Promoter Activators | Potency, µM (highest dose often 9.22 µM), for the others: at the top dose activation, hits mostly activators | AID 485313, 2010 | actives 2.4% (n = 320,000) | Huh7 NPC1 promoter luciferase reporter, 24 h; note: % of control where 0% means no effect; nearly all actives have a fitted effect of over 60% in size
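Compounds in DMSO were transferred onto Huh7 NPC1-luciferase reporter cells pre-incubated 2 h; after 24 h at 37 °C, Amplite reagent was dispensed and luminescence recorded 10 min later.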
Active calls of the source: *; ? = inconclusive; · = not tested or not shown; [ ] = dose if it differs, or a comment. Rows were chosen to be rich in hits. Some 9.3% of all compounds tested hit in one or more screens of this group. Calls come from the whole dose curve; as a rule, active = well fitted curve in the direction sought with a large enough effect; inconclusive = small, poorly fitted or top-dose-only effect, or another doubt; inactive = no such curve, though single readings can be large; an effect the other way counts as inactive or inconclusive. Potency is the fitted concentration of half-maximal effect.

SMILES | Rab9 promoter act | SMN2 splice enh | ELG1 DNA repair | ELG1 genotox | FLuc counter | NPC1 prom act
O=C(c1cc2nc(-c3ccco3)cc(C(F)(F)F)n2n1)N1CCCCCC1 | 7% | -11% | 11% | -16% | 21µM* | -2%
COc1ccc(-c2cn[nH]c2-c2ccc(OCc3ccccc3)cc2O)cc1 | -2% | · | 21µM* | -12% | -3% | -4%
O=C(O)Cc1sc(-c2ccccc2Cl)nc1-c1ccccc1 | 4% | -21% | -20% | -11% | 24µM* | -6%
CCOC(=O)c1cnc2c([N+](=O)[O-])cnn2c1C | -1% | 10% | 15% | -2% | -4% | 8%
CC(C)CS(=O)(=O)C1=NSC2=NC(=O)/C(=C\c3ccc(OC(=O)c4ccco4)cc3)C(=N)N21 | 2% | · | 19% | 1% | ? | 9%
Cc1nnc(NC(=O)c2cccc(S(=O)(=O)N(C)c3cccc(Cl)c3)c2)s1 | -8% | · | 7% | 0% | 2% | -3%
O=c1c(Cl)c(NCc2ccccc2Cl)cnn1C12CC3CC(CC(C3)C1)C2 | -4% | -51% | -14% | 1% | 12µM* | -4%
CN(C)S(=O)(=O)c1cccc(NC(=S)N/N=C/c2ccc(O)c(O)c2O)c1 | -4% | · | 16µM* | -17% | 13µM* | -4%
CCc1[nH]nc(C(=O)N2CCCC(C(=O)c3cccc(C(F)(F)F)c3)C2)c1C (configuration not stated) | 2% | · | 1% | -3% | -3% | 0%
Cc1cc(C(=O)NCC(=O)Nc2c(C)cccc2C)c(C)o1 | 7% | · | -6% | 0% | 0% | 1%
COc1ccccc1OCCNC(=O)c1ccc2c(c1)OCCO2 | 2.2µM* | · | ? | ? | ? | 3.2µM*
Brc1ccc(Nc2nc(-c3cccnc3)cs2)cc1 | 29% | 14µM* | ? | ? | ? | 0%
Cc1cc(C)c2c(-n3cccc3)c(C(=O)NCCCN3CCCCC3C)sc2n1 (configuration not stated) | · | · | · | · | 0% | ·
CNC(=O)c1cc(C(=O)c2ccc(Cl)cc2)c(Br)[nH]1 | -4%[1.84 µM] | · | -3% | 1% | 3% | -12%
Cn1cccc1-c1nc2ccc([N+](=O)[O-])cc2[nH]1 | 2.2µM* | · | ? | ? | 12µM* | 2.8µM*
COc1ccc2cc(C(=O)N/N=C/c3cc(OC)c(OC)c(OC)c3)[nH]c2c1 | -2% | · | ? | -6% | 6.7µM* | 1%
Cc1nc2ccc(NC(=O)COc3cccc(F)c3)cc2s1 | -3% | -10% | 0% | 5% | ? | -3%
COc1ccc2[nH]c3c(N4CCN(Cc5ccc6c(c5)OCO6)CC4)ncnc3c2c1 | 2% | · | 26µM* | -25% | -19% | -1%
CCCn1c(CNc2ccc(Br)cc2)nc2ccccc21 | 28% | -39% | -15% | 0% | 17µM* | 1%
Nc1ccc(C(=O)Nc2ccco2)cc1 | 21% | ? | ? | 11% | -1% | 13%
N#C/C(=C\c1cccnc1)c1ccc(Br)cc1 | 1% | · | -14% | 2% | ? | 5%
O=C(/C=C/c1ccc(OCCCF)cc1)N1CCOCC1 | ? | · | ? | ? | 24µM* | ?
COC(=O)c1ccc2nc(NC(=O)C3CC3)sc2c1 | ? | · | ? | ? | 19µM* | 2.2µM*
CC1=C(C(=O)Nc2ccccc2)C(c2cccs2)NC(=O)N1 (configuration not stated) | -10% | -7% | 1% | -3% | 3% | -3%
COc1cccc(N=Nc2c(N)[nH]n3c(=O)cc(-c4ccccc4)nc23)c1 | 3% | -86% | 6% | -8% | 11µM* | -1%
SMILES | Rab9 promoter act | SMN2 splice enh | ELG1 DNA repair | ELG1 genotox | FLuc counter | NPC1 prom act
CN(C)c1ccc(/C=N/NC(=O)c2ccc(CN3CCOCC3)cc2)cc1Br | -1% | -38% | ? | -5% | 19µM* | -13%
COc1ccc(CCC(=O)OCC(=O)N(CC(C)C)c2c(N)n(Cc3ccccc3)c(=O)[nH]c2=O)cc1 | -4% | · | 10% | 1% | 5% | -5%
O=C(/C=C\c1ccccc1)NC1CC(=O)N(c2ccccc2)C1 (configuration not stated) | · | · | · | · | 1% | ·
O=C(Cn1c(-c2cccs2)cc2ccccc21)N1CCN(c2ccc(Cl)cc2)CC1 | · | · | · | · | -2% | ·
O=C(Nc1ccccc1-c1nc2ccccc2s1)c1ccco1 | 13% | -30% | ? | 0% | -1% | 2%
CC#CCN(Cc1ccco1)C(=O)c1ccc(OC2CCN(Cc3ccccn3)CC2)cc1 | 0% | · | 9% | -18% | 4% | 10%
NNC(=O)Cn1c(-c2ccccc2)cc(=O)n2ncnc12 | -4% | · | 9% | 0% | -1% | -6%
COc1cc(OC)c(NC(=O)C2=C(C)C(=O)OC23CCCCC3)cc1Cl | · | -6% | · | · | 2% | ·
COc1ccccc1Oc1ccc(N/C=C/C(=O)c2ccc(C)o2)cc1 | ? | 22% | -20% | 12% | 7.6µM* | ?

Screens from PubChem BioAssay.
